# Measured values taken from PubChem BioAssay (Tox21).
# Values joined by “and” are separate entries in the source; they are usually repeats but may differ in a detail not shown here. Identical values can stand only once. Where a structure was tested more than once in an assay, its records may differ in their call. Active and inactive are the calls of the source. Entries that show only a call come without a potency. Unless noted, the call rests on the fitted dose curve; in most records, active means well fitted curve in the direction sought with a large enough effect in the repeat runs; inconclusive means weak or mixed curves; inactive means no such curve, though single readings can be large; an effect the other way counts as inactive or inconclusive.
# Legend:
# [1] = qHTS assay to identify small molecule antagonists of the thyroid receptor (TR) signaling pathway (AID 743065); further: nearly all actives have a fitted effect of over 55% in size; further: potency means the concentration at half of the fitted maximal effect
# Outline: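 GH3.TRE-Luc rat pituitary cells (two TREs driving luciferase) were dosed with compound, then stimulated with 1 nM T3 (final) for 23.5 h at 37 C. ONE-Glo luminescence was the read-out, with CellTiter-Fluor fluorescence as the cytotoxicity counter-screen.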
# [2] = test system: thyroid hormone receptor (rat, GH3 cells); experiment: qHTS assay to identify small molecule agonists of the thyroid receptor (TR) signaling pathway (AID 743066; calls by dose curve)
# [3] = molecular target: Estrogen receptor (Homo sapiens) (UniProt P03372); experiment: qHTS assay to identify small molecule antagonists of the estrogen receptor alpha (ER-alpha) signaling pathway (AID 743069; active means well fitted curve in the direction sought with a large enough effect in the signal ratio in the repeat runs, not every such curve was filed as active; inconclusive means weak or mixed curves, or effect the other way; inactive means no such curve, though single readings can be large or run the other way; the % refers to the signal ratio; further: potency means the concentration at half of the fitted maximal effect)
# Sequence of Estrogen receptor (Homo sapiens) (P03372 whole entry, looked up): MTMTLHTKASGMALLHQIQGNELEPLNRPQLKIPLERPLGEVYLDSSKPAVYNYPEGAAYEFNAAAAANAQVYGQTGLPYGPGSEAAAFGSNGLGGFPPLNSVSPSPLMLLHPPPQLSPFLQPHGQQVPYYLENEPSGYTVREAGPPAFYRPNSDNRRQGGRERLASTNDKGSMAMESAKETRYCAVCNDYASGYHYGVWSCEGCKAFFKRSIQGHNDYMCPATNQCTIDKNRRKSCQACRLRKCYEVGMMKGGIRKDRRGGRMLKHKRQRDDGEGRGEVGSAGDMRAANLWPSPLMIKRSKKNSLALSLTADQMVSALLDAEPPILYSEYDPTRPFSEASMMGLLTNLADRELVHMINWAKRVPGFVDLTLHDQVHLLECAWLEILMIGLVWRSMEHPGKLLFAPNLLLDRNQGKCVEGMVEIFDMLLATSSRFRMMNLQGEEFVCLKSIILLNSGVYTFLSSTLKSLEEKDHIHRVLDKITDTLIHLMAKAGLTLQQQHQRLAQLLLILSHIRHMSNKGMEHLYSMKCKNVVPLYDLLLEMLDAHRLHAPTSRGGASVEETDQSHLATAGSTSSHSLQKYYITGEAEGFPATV
# Outline: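 In this cell-based reporter format, GripTite HEK293 cells harbouring ER-alpha-UAS-bla were grown overnight with 2% charcoal-stripped FBS, dosed with DMSO-dissolved compounds, then challenged with 17beta-estradiol. After 18 hr at 37C, beta-lactamase activity was detected by FRET fluorescence.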
# [4] = qHTS assay to identify small molecule antagonists of the estrogen receptor alpha (ER-alpha) signaling pathway - cell viability counter screen (AID 743074; calls by dose curve; further: nearly all actives have a fitted effect of over 45% in size; further: potency means the concentration at half of the fitted maximal effect)
# [5] = molecular target: Estrogen receptor (Homo sapiens) (UniProt P03372); experiment: qHTS assay to identify small molecule agonists of the estrogen receptor alpha (ER-alpha) signaling pathway (AID 743075; calls by dose curve)
# [6] = qHTS assay to identify small molecule antagonists of the estrogen receptor alpha (ER-alpha) signaling pathway using the BG1 cell line (AID 743080; calls by dose curve;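 further: BG1 cells stimulated with 17beta-estradiol alongside compound; nearly all actives have a fitted effect of over 25% in size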; further: potency means the concentration at half of the fitted maximal effect)
# Outline: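 BG1-Luc-4E2 cells (endogenous full-length ER-alpha, stable 4×ERE-luciferase) were starved 5 days in phenol-red-free medium with 10% charcoal-stripped FBS, plated 24 h, then given compound plus 17beta-estradiol for 21.5 h at 37 C; ONE-Glo luminescence read after 30 min.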
# [7] = qHTS assay to identify small molecule antagonists of the estrogen receptor alpha (ER-alpha) signaling pathway using the BG1 cell line - cell viability counter screen (AID 743081);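 further: compound given together with 17beta-estradiol as the ER stimulus; nearly all actives have a fitted effect of over 45% in size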; further: potency means the concentration at half of the fitted maximal effect
# Aromatase (Homo sapiens) = Aromatase (Homo sapiens) (UniProt P11511); experiment: qHTS assay to identify aromatase inhibitors (AID 743083); further: series mostly up to about 70 µM; nearly all actives have a fitted effect of over 55% in size
# Sequence of Aromatase (Homo sapiens) (P11511 whole entry, looked up): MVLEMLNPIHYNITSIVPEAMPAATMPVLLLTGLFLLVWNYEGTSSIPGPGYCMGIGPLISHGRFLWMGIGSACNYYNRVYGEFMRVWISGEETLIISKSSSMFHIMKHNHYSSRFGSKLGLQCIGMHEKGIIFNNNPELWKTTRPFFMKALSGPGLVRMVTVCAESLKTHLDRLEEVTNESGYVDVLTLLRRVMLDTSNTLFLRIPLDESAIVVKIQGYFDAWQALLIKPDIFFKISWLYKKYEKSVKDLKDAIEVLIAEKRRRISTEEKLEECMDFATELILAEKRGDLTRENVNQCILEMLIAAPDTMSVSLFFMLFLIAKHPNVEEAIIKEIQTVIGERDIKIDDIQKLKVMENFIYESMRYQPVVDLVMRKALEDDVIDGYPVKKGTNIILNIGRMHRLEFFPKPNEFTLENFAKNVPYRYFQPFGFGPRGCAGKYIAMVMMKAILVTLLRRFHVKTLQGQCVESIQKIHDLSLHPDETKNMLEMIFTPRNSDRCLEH
# [8] = qHTS assay to identify aromatase inhibitors - cell viability counter screen (AID 743084);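 further: cells stimulated with testosterone during compound exposure; nearly all actives have a fitted effect of over 55% in size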; further: potency means the concentration at half of the fitted maximal effect
# [9] = qHTS assay to identify small molecule that activate the aryl hydrocarbon receptor (AhR) signaling pathway - cell viability counter screen (AID 743086); further: nearly all actives have a fitted effect of over 45% in size; further: potency means the concentration at half of the fitted maximal effect
# Outline: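 HepG2-AhR-luc (HG2L7.5c1) cells, 4000/well, treated 24 h at 37 C with compound; viability measured as CellTiter-Fluor fluorescence after 30 min in the same wells as the luciferase read.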
# [10] = molecular target: Peroxisome proliferator-activated receptor gamma (Homo sapiens) (UniProt P37231); experiment: qHTS assay to identify small molecule agonists of the peroxisome proliferator-activated receptor gamma (PPARg) signaling pathway (AID 743094; active means well fitted activation curve with a large enough effect in the signal ratio in the repeat runs, not every such curve was filed as active; inconclusive means weak or mixed curves, or effect the other way; inactive means no such curve, though single readings can be large or run the other way; the % refers to the signal ratio)
# Sequence of Peroxisome proliferator-activated receptor gamma (Homo sapiens) (P37231 whole entry, looked up): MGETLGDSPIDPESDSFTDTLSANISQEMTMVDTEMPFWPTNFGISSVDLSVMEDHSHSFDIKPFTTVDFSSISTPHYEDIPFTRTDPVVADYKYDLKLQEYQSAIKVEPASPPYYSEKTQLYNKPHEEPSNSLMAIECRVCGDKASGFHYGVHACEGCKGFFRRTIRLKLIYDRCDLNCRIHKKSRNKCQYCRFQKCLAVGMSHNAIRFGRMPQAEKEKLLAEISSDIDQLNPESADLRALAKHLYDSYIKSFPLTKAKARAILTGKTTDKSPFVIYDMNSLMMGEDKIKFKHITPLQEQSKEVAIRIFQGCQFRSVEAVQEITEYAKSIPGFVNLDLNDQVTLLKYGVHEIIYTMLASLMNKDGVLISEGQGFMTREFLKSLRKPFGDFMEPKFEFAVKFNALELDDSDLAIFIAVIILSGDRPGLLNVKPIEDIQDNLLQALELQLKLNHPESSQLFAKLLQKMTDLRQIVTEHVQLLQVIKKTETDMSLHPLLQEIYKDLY
# Outline: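 Agonism was assessed in a beta-lactamase reporter system, HEK293H cells with a stably integrated UAS-bla construct under PPARg control; the 17 h treatment at 37C preceded a 1 h room-temperature FRET substrate read.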
# [11] = molecular target: Peroxisome proliferator-activated receptor gamma (Homo sapiens) (UniProt P37231); experiment: qHTS assay to identify small molecule antagonists of the peroxisome proliferator-activated receptor gamma (PPARg) signaling pathway (AID 743191; calls by dose curve; further: nearly all actives have a fitted effect of over 30% in size; further: potency means the concentration at half of the fitted maximal effect)
# Outline: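 GeneBLAzer PPARg UAS-bla HEK293H cells, 5 h post-plating, exposed to compounds 17 h at 37C. LiveBLAzer B/G FRET substrate added for 1 h at room temperature; beta-lactamase reporter read by fluorescence intensity.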
# [12] = qHTS assay for small molecule agonists of the antioxidant response element (ARE) signaling pathway - cell viability counter screen (AID 743203; calls by dose curve; further: nearly all actives have a fitted effect of over 55% in size)
# Outline: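 ATP content via CellTiter-Glo luminescence served as the viability measure. Cells: ARE-bla HepG2, 2,000 per well. Exposure: 16 hrs, 37C/5% CO2.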
# [13] = qHTS assay for small molecule activators of the heat shock response signaling pathway - cell viability counter screen (AID 743209); further: nearly all actives have a fitted effect of over 50% in size
# Outline: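 Compounds dissolved in DMSO were added to overnight-plated HSE-bla HeLa cells and left 5 h at 37 C. Cell viability was quantified by luminescence using CellTiter-Glo.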
# [14] = qHTS assay to identify small molecule antagonists of the thyroid receptor (TR) signaling pathway - cell viability counter screen (AID 743064); further: nearly all actives have a fitted effect of over 50% in size; further: potency means the concentration at half of the fitted maximal effect
# Outline: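 Viability of T3-stimulated (1 nM final) GH3.TRE-Luc cells is measured by CellTiter-Fluor fluorescence after 23.5 h compound exposure at 37 °C plus 30 min reagent incubation.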
# [15] = molecular target: Estrogen receptor (Homo sapiens) (UniProt P03372); experiment: qHTS assay to identify small molecule agonists of the estrogen receptor alpha (ER-alpha) signaling pathway using the BG1 cell line (AID 743079); further: nearly all actives have a fitted effect of over 20% in size
# [16] = molecular target: Aryl hydrocarbon receptor (Homo sapiens) (UniProt P35869); experiment: qHTS assay to identify small molecule that activate the aryl hydrocarbon receptor (AhR) signaling pathway (AID 743085); further: nearly all actives have a fitted effect of over 15% in size; further: potency means the concentration at half of the fitted maximal effect;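 on activation: HG2L7.5c1 human HepG2 liver cells with stably integrated DRE-driven firefly reporter; series mostly up to about 70 µM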
# Sequence of Aryl hydrocarbon receptor (Homo sapiens) (P35869 whole entry, looked up): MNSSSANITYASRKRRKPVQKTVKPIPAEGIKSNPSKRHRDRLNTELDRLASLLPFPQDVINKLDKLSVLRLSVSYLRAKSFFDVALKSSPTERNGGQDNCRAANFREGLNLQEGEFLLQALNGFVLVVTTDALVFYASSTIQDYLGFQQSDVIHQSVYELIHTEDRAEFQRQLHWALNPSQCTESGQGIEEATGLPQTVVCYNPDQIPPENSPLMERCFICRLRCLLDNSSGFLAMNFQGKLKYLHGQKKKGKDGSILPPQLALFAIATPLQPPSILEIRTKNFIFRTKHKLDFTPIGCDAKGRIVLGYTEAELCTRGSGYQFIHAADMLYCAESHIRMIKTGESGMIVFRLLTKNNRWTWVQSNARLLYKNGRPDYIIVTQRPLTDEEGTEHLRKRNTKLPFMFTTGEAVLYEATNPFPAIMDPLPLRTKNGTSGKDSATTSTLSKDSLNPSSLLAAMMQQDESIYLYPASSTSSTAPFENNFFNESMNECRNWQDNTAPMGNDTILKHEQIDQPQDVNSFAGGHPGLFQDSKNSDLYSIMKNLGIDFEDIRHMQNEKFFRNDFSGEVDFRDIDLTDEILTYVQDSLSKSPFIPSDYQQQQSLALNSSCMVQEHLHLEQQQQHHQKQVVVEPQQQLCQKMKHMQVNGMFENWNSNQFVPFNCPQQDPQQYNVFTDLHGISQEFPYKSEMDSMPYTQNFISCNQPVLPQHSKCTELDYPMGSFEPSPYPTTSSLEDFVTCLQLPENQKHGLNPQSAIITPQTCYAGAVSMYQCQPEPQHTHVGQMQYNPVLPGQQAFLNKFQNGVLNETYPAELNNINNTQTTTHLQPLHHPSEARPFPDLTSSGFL
# Outline: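 A multiplexed format paired cell viability (CellTiter-Fluor fluorescence) with AhR-dependent luciferase output (ONE-Glo luminescence) in the same wells of HepG2 DRE-luc cells after 24 h compound exposure at 37C.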
# [17] = qHTS assay to identify small molecule antagonists of the peroxisome proliferator-activated receptor gamma (PPARg) signaling pathway - cell viability counter screen (AID 743194); further: nearly all actives have a fitted effect of over 55% in size
# Outline: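 Cytotoxicity counter screen in PPARg-bla HEK293H cells, same wells as reporter assay. Compounds plus 50 nM rosiglitazone (final) for 17 h at 37 C, then viability read by CellTiter-Glo luminescence.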
# [18] = qHTS assay for small molecule agonists of the antioxidant response element (ARE) signaling pathway (AID 743202; active means well fitted activation curve with a large enough effect in the signal ratio in the repeat runs, not every such curve was filed as active; inconclusive means weak or mixed curves, or effect the other way; inactive means no such curve, though single readings can be large or run the other way; the % refers to the signal ratio; further: potency means the concentration at half of the fitted maximal effect)
# Outline: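 HepG2 ARE-bla cells; 16 h treatment at 37 C; FRET-based beta-lactamase fluorescence read after 2 h substrate incubation at room temperature.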
# [19] = qHTS assay for small molecule activators of the heat shock response signaling pathway (AID 743210; active means well fitted activation curve with a large enough effect in the signal ratio in the repeat runs, with a control signal flat, not every such curve was filed as active; inconclusive means weak or mixed curves; the % refers to the signal ratio;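 further: HeLa cells with beta-lactamase reporter driven by heat shock elements; series mostly up to about 63 µM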)
# Outline: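 Following overnight attachment, HSE-bla HeLa cells received test compounds for 5 h at 37 C; beta-lactamase activity was then detected via FRET substrate fluorescence.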
SMILES,Potency [1],outcome [2],Potency [3],Potency [4],Potency [5],Potency [6],Potency [7],Potency (Aromatase (Homo sapiens)),Potency [8],Potency [9],outcome [10],Potency [11],Potency [12],Potency [13],Potency [14],Potency [15],Potency [16],Potency [17],Potency [18],outcome [19]
Oc1c(Cl)cc(Cl)c(Cl)c1Cl,47.5 µM (active) and 30.6 µM (active),inactive,34 µM [inconclusive] (active),53.8 µM (active),inactive,inactive and 68.6 µM (active),inactive,inactive,inactive,inactive,inactive,17 µM (active),inactive,inactive,–,–,–,–,–,–
OCC1CCCO1 (stereo not given),–,–,inactive,inactive,inactive,inactive,inactive,inactive,inactive,inactive,inactive,inactive,inactive,inactive,inactive,inactive,inactive,inactive,inactive,–
CC1=CC[C@H]2C[C@@H]1C2(C)C,inactive,inactive,inactive,inactive,inactive,inactive,inactive,inactive,inactive,inactive,inactive,–,inactive,inactive,–,inactive,–,inactive,inactive,inactive
CC(=O)[C@@]1(O)CC[C@H]2[C@@H]3CCC4=CC(=O)CC[C@]4(C)[C@H]3CC[C@@]21C,–,–,–,inactive,–,–,inactive,–,–,inactive,–,–,inactive,inactive,inactive,–,–,inactive,–,inactive
CC1CC(OC(=O)c2ccccc2O)CC(C)(C)C1 (stereo not given),–,inactive,–,inactive,–,–,inactive,inactive,inactive,inactive,inactive,inactive,inactive,–,–,–,inactive,inactive,inactive,–
C/C=C(C)/C=C/C=C(C)C,–,inactive,–,inactive,–,–,inactive,inactive,inactive,inactive,inactive,–,inactive,inactive,inactive,–,inactive,inactive,60.4 µM (active),–
O=C(c1cc(O)c(O)c(O)c1)c1ccc(O)c(O)c1O,–,inactive,inactive,inactive,inactive,inactive,68.4 µM (active) and 61.1 µM (active),inactive,34.3 µM (active),30.5 µM (active),–,inactive,inactive,inactive,–,inactive,15.4 µM (active),inactive,–,–
C[C@@H](O)[C@H]1C(=O)N2C(C(=O)O)=C(S[C@@H]3CN[C@H](C(=O)N(C)C)C3)[C@H](C)[C@H]12,–,inactive,–,inactive,–,–,inactive,inactive,inactive,inactive,inactive,inactive,inactive,inactive,inactive,–,–,inactive,inactive,inactive
OCC#CCO,–,inactive,–,–,–,–,inactive,inactive,inactive,inactive,inactive,inactive,inactive,inactive,inactive,–,inactive,inactive,inactive,inactive
NCc1cccc(CN)c1,inactive,inactive,inactive,inactive,inactive,inactive,inactive,inactive,inactive,inactive,inactive,inactive,inactive,inactive,–,inactive,inactive,inactive,inactive,inactive
Oc1ccc2ccccc2c1,–,–,–,inactive,–,–,inactive,inactive,inactive,inactive,–,–,inactive,inactive,inactive,–,49.7 µM (active) and 27.3 µM (active),inactive,35.2 µM (active) and 21.7 µM (active),inactive
CCOC(=O)C1OC1c1ccccc1 (stereo not given),–,inactive,–,inactive,–,–,inactive,inactive,inactive,inactive,inactive,inactive,inactive,inactive,–,–,inactive,inactive,inactive,inactive
O=C1O[C@H](CO)[C@@H](O)[C@H](O)[C@H]1O,–,–,inactive,inactive,inactive,inactive,inactive,inactive,inactive,inactive,inactive,inactive,inactive,inactive,inactive,inactive,inactive,inactive,inactive,inactive
O=C1N=C(O)CN1/N=C/c1ccc(-c2ccc([N+](=O)[O-])cc2)o1,–,inactive,–,inactive,–,–,48.6 µM (active),inactive,inactive,inactive and 48.6 µM (active),–,–,inactive,inactive,15 µM (active) and 30.6 µM (active),–,–,inactive,inactive,–
CCCCCCOC(C)=O,–,–,inactive,inactive,inactive,inactive,inactive,inactive,inactive,inactive,inactive,inactive,inactive,inactive,inactive,inactive,inactive,inactive,inactive,–
